Assay in all cases: PBM; 200 nM protein, PBS
What all share (conditions): dsDNA, one strand shown

For assay [1], the target named is HOXB9 (Homo sapiens, UniProt P17482 171-250, T197M).
Assay [2] concerns the target HOXC9 (Homo sapiens, UniProt P31274 178-260, K195R).
Assay [3] concerns the target T1, VENTX (Homo sapiens, UniProt O95231 78-163).
T1 sequence: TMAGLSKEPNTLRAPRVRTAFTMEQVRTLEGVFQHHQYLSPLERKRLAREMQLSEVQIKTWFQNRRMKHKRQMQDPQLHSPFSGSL

The target in assay [4] is T2, PAX4 (Homo sapiens, UniProt O43316 9-242, R200K).
T2 sequence: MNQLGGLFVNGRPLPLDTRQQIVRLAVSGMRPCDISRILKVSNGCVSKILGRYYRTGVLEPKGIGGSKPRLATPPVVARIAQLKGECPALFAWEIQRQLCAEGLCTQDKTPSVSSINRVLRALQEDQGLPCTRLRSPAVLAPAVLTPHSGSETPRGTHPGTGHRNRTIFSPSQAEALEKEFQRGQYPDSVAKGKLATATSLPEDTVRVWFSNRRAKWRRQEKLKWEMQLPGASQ

Assay [5] has as its target T3, VENTX (Homo sapiens, UniProt O95231 78-163, Y115F).
T3 sequence: T1 sequence with Y38F

In assay [6] the target is T4, PAX4 (Homo sapiens, UniProt O43316 9-242).
T4 sequence: T2 sequence with K192R

The target of assay [7] is HOXB9 (Homo sapiens, UniProt P17482 171-250).
HOXB9 (Homo sapiens, UniProt P17482 171-250), sequence (P17482 171-250): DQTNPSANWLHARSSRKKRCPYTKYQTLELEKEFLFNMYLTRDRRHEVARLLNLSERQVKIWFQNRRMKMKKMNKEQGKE
The target in assay [8] is T5, PAX4 (Homo sapiens, UniProt O43316 9-242, R200Q).
T5 sequence: T2 sequence with K192Q

Assay [9] deals with HOXC9 (Homo sapiens, UniProt P31274 178-260, R193K).
HOXC9 (Homo sapiens, UniProt P31274 178-260, R193K), sequence (P31274 178-260 R193K): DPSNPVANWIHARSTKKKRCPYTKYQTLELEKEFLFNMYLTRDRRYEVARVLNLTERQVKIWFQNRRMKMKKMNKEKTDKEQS
The target of assay [10] is T6, PAX4 (Homo sapiens, UniProt O43316 9-242, F177V).
T6 sequence: T2 sequence with F169V, K192R

Assay [11] concerns the target HOXC10 (Homo sapiens, UniProt Q9NYD6 254-340, K271E).
Assay [12] has as its target T7, PAX4 (Homo sapiens, UniProt O43316 9-242, F177Y).
T7 sequence: T2 sequence with F169Y, K192R

For assay [13], the target named is VAX1 (Homo sapiens, UniProt Q5SQQ9 86-172).
VAX1, sequence (Q5SQQ9 86-172): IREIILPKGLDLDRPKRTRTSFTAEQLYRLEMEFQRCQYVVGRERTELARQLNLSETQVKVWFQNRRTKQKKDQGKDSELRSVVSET
The target of assay [14] is HOXB9 (Homo sapiens, UniProt P17482 171-250, R186Q).
HOXB9 (Homo sapiens, UniProt P17482 171-250, R186Q), sequence (P17482 171-250 R186Q): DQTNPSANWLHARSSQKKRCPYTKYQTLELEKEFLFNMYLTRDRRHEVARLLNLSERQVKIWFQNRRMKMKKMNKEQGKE
The target of assay [15] is HOXC9 (Homo sapiens, UniProt P31274 178-260, R222W).
HOXC9 (Homo sapiens, UniProt P31274 178-260, R222W), sequence (P31274 178-260 R222W): as the sequence (P31274 178-260 R193K) above, with K16R, R45W counted along it
Assay [16] has as its target T8, PAX4 (Homo sapiens, UniProt O43316 9-242, R227W).
T8 sequence: T2 sequence with K192R, R219W

The target in assay [17] is HOXA2 (Homo sapiens, UniProt O43364 129-215, Y150S).
HOXA2 (Homo sapiens, UniProt O43364 129-215, Y150S), sequence (O43364 129-215 Y150S): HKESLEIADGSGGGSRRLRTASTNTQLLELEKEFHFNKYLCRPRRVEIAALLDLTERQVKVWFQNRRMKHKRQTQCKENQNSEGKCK
Assay [18] has as its target HOXA2 (Homo sapiens, UniProt O43364 129-215).
Assay [19] addresses NKX2-5 (Homo sapiens, UniProt P52952 125-210, R139K).
For assay [20], the target named is NKX2-5 (Homo sapiens, UniProt P52952 125-210).
NKX2-5 (Homo sapiens, UniProt P52952 125-210), sequence (P52952 125-210): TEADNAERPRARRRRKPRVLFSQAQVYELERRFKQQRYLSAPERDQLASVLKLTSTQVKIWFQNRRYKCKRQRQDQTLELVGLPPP

Residue numbers refer to the chain shown, from its start.

NKX2-5 (Homo sapiens, UniProt P52952 125-210, R139K), sequence (P52952 125-210 R139K): as the sequence (P52952 125-210) above, with R15K counted along it
HOXB9 (Homo sapiens, UniProt P17482 171-250, T197M), sequence (P17482 171-250 T197M): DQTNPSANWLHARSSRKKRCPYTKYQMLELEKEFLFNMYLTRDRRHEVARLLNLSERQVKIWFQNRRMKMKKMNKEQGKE
HOXC10, sequence (Q9NYD6 254-340 K271E): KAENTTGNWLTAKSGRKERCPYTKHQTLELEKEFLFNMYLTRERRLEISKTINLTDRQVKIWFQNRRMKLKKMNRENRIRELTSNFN
HOXC9 (Homo sapiens, UniProt P31274 178-260, K195R), sequence (P31274 178-260 K195R): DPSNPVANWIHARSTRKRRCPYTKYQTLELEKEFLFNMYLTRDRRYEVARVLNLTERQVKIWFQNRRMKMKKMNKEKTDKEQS
HOXA2 (Homo sapiens, UniProt O43364 129-215), sequence (O43364 129-215): as the sequence (O43364 129-215 Y150S) above, with S22Y counted along it

As for ATAATTAC, the binding signal is 10.5 upbm affinity estimate (log intensity, higher = more binding, comparable within an allelic series) in assay [1]; 13 upbm affinity estimate (log intensity, higher = more binding, comparable within an allelic series) in assay [2]; 12.5 upbm affinity estimate (log intensity, higher = more binding, comparable within an allelic series) in [3]; 11.8 upbm affinity estimate (log intensity, higher = more binding, comparable within an allelic series) in [4]; 12 upbm affinity estimate (log intensity, higher = more binding, comparable within an allelic series) in [5]; 12.3 upbm affinity estimate (log intensity, higher = more binding, comparable within an allelic series) in assay [6]. Also, the binding signal in assay [7] was 12.1 upbm affinity estimate (log intensity, higher = more binding, comparable within an allelic series); in [8] it was 12.3 upbm affinity estimate (log intensity, higher = more binding, comparable within an allelic series); in assay [9], 12.9 upbm affinity estimate (log intensity, higher = more binding, comparable within an allelic series); in assay [10] it was 10.8 upbm affinity estimate (log intensity, higher = more binding, comparable within an allelic series); in assay [11] it was 12.4 upbm affinity estimate (log intensity, higher = more binding, comparable within an allelic series); in assay [12], 11.2 upbm affinity estimate (log intensity, higher = more binding, comparable within an allelic series). For the same sequence, the binding signal was 13.4 upbm affinity estimate (log intensity, higher = more binding, comparable within an allelic series) in assay [13]; 11.9 upbm affinity estimate (log intensity, higher = more binding, comparable within an allelic series) in assay [14]; 11.1 upbm affinity estimate (log intensity, higher = more binding, comparable within an allelic series) in [15]; 11.2 upbm affinity estimate (log intensity, higher = more binding, comparable within an allelic series) in assay [16]; 11.1 upbm affinity estimate (log intensity, higher = more binding, comparable within an allelic series) in assay [17]; 13.1 upbm affinity estimate (log intensity, higher = more binding, comparable within an allelic series) in assay [18].

For GCCGGCAA, the binding signal in assay [19] is 9.18 upbm affinity estimate (log intensity, higher = more binding, comparable within an allelic series); in [20], 8.86 upbm affinity estimate (log intensity, higher = more binding, comparable within an allelic series).

AGCACTAG: the binding signal in assay [19] was 10.6 upbm affinity estimate (log intensity, higher = more binding, comparable within an allelic series); in assay [20] it was 10.6 upbm affinity estimate (log intensity, higher = more binding, comparable within an allelic series).

Consider AACGGTGG, for which the binding signal in assay [19] is 9.06 upbm affinity estimate (log intensity, higher = more binding, comparable within an allelic series); in assay [20] it was 8.98 upbm affinity estimate (log intensity, higher = more binding, comparable within an allelic series).

Take CATAATTA: the binding signal in assay [1] was 10.3 upbm affinity estimate (log intensity, higher = more binding, comparable within an allelic series); in assay [2], 12.8 upbm affinity estimate (log intensity, higher = more binding, comparable within an allelic series); in assay [3] it was 12.6 upbm affinity estimate (log intensity, higher = more binding, comparable within an allelic series); in [4], 11.9 upbm affinity estimate (log intensity, higher = more binding, comparable within an allelic series); in [5] it was 11.9 upbm affinity estimate (log intensity, higher = more binding, comparable within an allelic series); in [6], 12.5 upbm affinity estimate (log intensity, higher = more binding, comparable within an allelic series). For the same sequence, the binding signal was 11.9 upbm affinity estimate (log intensity, higher = more binding, comparable within an allelic series) in assay [7]; 12.1 upbm affinity estimate (log intensity, higher = more binding, comparable within an allelic series) in assay [8]; 12.8 upbm affinity estimate (log intensity, higher = more binding, comparable within an allelic series) in [9]; 11 upbm affinity estimate (log intensity, higher = more binding, comparable within an allelic series) in assay [10]; 12.2 upbm affinity estimate (log intensity, higher = more binding, comparable within an allelic series) in [11]; 11.3 upbm affinity estimate (log intensity, higher = more binding, comparable within an allelic series) in assay [12]. Also, the binding signal in assay [13] is 13.6 upbm affinity estimate (log intensity, higher = more binding, comparable within an allelic series); in [14], 11.7 upbm affinity estimate (log intensity, higher = more binding, comparable within an allelic series); in assay [15] it was 11.1 upbm affinity estimate (log intensity, higher = more binding, comparable within an allelic series); in assay [16] it was 11.3 upbm affinity estimate (log intensity, higher = more binding, comparable within an allelic series); in [17], 11.1 upbm affinity estimate (log intensity, higher = more binding, comparable within an allelic series); in [18], 13 upbm affinity estimate (log intensity, higher = more binding, comparable within an allelic series).

With ATAATTAA, the binding signal in [1] was 10.3 upbm affinity estimate (log intensity, higher = more binding, comparable within an allelic series); in assay [2], 12.9 upbm affinity estimate (log intensity, higher = more binding, comparable within an allelic series); in [3], 12.5 upbm affinity estimate (log intensity, higher = more binding, comparable within an allelic series); in assay [4] it was 11.9 upbm affinity estimate (log intensity, higher = more binding, comparable within an allelic series); in assay [5], 12 upbm affinity estimate (log intensity, higher = more binding, comparable within an allelic series); in [6], 12.4 upbm affinity estimate (log intensity, higher = more binding, comparable within an allelic series). The binding signal is 12.1 upbm affinity estimate (log intensity, higher = more binding, comparable within an allelic series) in assay [7]; 12.3 upbm affinity estimate (log intensity, higher = more binding, comparable within an allelic series) in [8]; 12.8 upbm affinity estimate (log intensity, higher = more binding, comparable within an allelic series) in assay [9]; 10.8 upbm affinity estimate (log intensity, higher = more binding, comparable within an allelic series) in [10]; 12.3 upbm affinity estimate (log intensity, higher = more binding, comparable within an allelic series) in [11]; 11.2 upbm affinity estimate (log intensity, higher = more binding, comparable within an allelic series) in [12]. Moreover, the binding signal in assay [13] is 13.5 upbm affinity estimate (log intensity, higher = more binding, comparable within an allelic series); in assay [14] it was 11.9 upbm affinity estimate (log intensity, higher = more binding, comparable within an allelic series); in [15], 11.2 upbm affinity estimate (log intensity, higher = more binding, comparable within an allelic series); in assay [16], 11.2 upbm affinity estimate (log intensity, higher = more binding, comparable within an allelic series); in [17], 11 upbm affinity estimate (log intensity, higher = more binding, comparable within an allelic series); in assay [18], 13 upbm affinity estimate (log intensity, higher = more binding, comparable within an allelic series).

The values above are taken from article PMC11006913.
